ABHD5 PLIN5 PPI – inhibitors of human ABHD5-perilipin-5 interaction | Q00G26+Q8WTS1 | Split G. princeps luciferase complementation, luminescence, 4 h | inhibition, % at 4 µM | 0.78% of 360,000 active;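 active means inhibition above the mean inhibition across every tested compound plus 3 SD, cut at about 22% in these data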
Target sequence (Q00G26 whole entry, looked up): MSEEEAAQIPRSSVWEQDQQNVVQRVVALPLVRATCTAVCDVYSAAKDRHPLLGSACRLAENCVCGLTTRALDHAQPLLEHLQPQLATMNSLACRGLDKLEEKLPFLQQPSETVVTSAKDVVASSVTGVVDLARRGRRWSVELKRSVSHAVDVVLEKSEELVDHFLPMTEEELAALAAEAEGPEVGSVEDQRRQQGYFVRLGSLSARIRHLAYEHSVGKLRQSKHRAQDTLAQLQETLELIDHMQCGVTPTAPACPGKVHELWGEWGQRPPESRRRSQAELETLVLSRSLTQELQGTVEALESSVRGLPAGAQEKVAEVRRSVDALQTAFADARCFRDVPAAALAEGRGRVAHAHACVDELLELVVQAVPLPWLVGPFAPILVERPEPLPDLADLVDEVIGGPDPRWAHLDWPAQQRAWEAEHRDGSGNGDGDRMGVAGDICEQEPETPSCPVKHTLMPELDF
Target sequence (Q8WTS1 whole entry, looked up): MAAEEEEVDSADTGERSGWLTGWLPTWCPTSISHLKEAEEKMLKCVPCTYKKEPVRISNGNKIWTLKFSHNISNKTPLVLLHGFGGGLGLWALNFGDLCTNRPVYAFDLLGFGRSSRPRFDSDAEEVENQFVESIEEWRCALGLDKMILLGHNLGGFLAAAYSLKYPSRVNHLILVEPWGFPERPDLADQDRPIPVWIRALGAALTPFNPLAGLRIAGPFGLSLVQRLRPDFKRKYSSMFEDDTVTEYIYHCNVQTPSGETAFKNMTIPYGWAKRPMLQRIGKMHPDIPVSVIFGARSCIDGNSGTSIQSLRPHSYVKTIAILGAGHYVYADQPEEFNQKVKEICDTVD
HIF-2a inh – HIF-2a inhibition; 786-0 RCC cells HIF-2a reporter, luciferase luminescence, overnight; inhibition, % at 18.8 µM; 0.72% of 360,000 active; AID 624352;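 active means inhibition of the luminescence signal of 40% or more relative to plate controls, in a single-dose primary screen at 18.75 µM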
KKLEB cytotox – counter-screen for CF NF-kB inhibitors: cytotoxicity. KKLEB CF airway cells viability, ATPlite luminescence, overnight; stronger effect = lower value; cells stimulated with P. aeruginosa culture filtrate. 0.36% of 360,000 active. activity change (cytotoxicity), % at 5 µM;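 active means corrected activity change at or below -50% at 5 µM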
Peg3 prom inh-1 – inhibitors of Peg3 promoter; HeLa PEG-Prom luciferase reporter, luminescence, overnight; inhibition, % at 20 µM; 1.7% of 360,000 active;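 active means inhibition of at least 50% at 20 µM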
Mdm2-MdmX inh – disrupts the human Mdm2-MdmX interaction. O15151+Q00987. SaOS-2 split-luciferase Mdm2/MdmX complementation, luminescence. inhibition, % at 8 µM. 3% of 330,000 active;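 active means inhibition of at least 50% at 8 µM in the primary screen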
CF NFkB block – cystic fibrosis NF-kB activation inhibition | KKLEB NF-kB-GFP reporter, PAF-induced, GFP fluorescence overnight | 0.86% of 360,000 active | inhibition, % at 5 µM;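 active means at least 50% inhibition at 5 µM, scaled per plate between neutral and stimulator controls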;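 further: PAF is a Pseudomonas aeruginosa culture filtrate used as stimulus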
Mdm2 MdmX conf-1 – confirmation of human Mdm2/MdmX interaction inhibitors; shares compounds with Mdm2-MdmX inh; inhibition, % at 8 µM; Mdm2-MdmX binding, luminescent assay; 55% of 10,000 active
Full FLuc ctr – counter-screen for Mdm2/MdmX inhibitors: full-length luciferase; SaOS-2 full-length luciferase counterscreen, luminescence; AID 504607; shares compounds with Mdm2-MdmX inh; 77% of 6,200 active; inhibition, % at 8 µM;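 active means mean inhibition at 8 µM reaching about 37%, which flags the compound as non-specific, limit read from the data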;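 further: p53-null SaOS-2 cells with luciferase driven by a doxycycline-inducible promoter; compound on cells about two nights before reading with doxycycline added after day one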
Peg3 prom inh-2 – confirmation of Peg3 promoter inhibitors; shares compounds with Peg3 prom inh-1; 84% of 1,300 active; inhibition, % at 20 µM; HeLa PEG-Prom luciferase reporter, luminescence, overnight; AID 602417;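 active means at 20 µM dose, 40% or more inhibition averaged across four replicates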
CF NFkB conf – confirmation of cystic fibrosis induced NF-kB inhibitors | shares compounds with CF NFkB block | KKLEB CF airway cells, PAF-induced NF-kB-GFP fluorescence, overnight | inhibition, % at 5 µM | 64% of 1,300 active;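 further: stimulus PAF is a Pseudomonas aeruginosa filtrate and not platelet activating factor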
ABHD5 PLIN5 conf – confirmation of human ABHD5-PLIN5 interaction inhibitors; shares compounds with ABHD5 PLIN5 PPI; biochemical ABHD5-PLIN5 interaction, luminescence; inhibition, % at 4 µM; 67% of 2,200 active; in the data active means inhibition above about 23%
HNF4 split-luc – HNF4 split-luciferase signal hit, counter-screen; 77% of 2,200 active; AID 651674; inhibition, % at 4 µM; shares compounds with ABHD5 PLIN5 PPI; HNF4 dimerization, luminescence, biochemical;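 active means mean inhibition across replicate wells exceeding the computed hit threshold, cut at about 13% in these data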;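 further: light from luciferase halves that rejoin when HNF4 fusion proteins dimerize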
Mdm2 MdmX conf-2 – confirmation of inhibitors of human Mdm2/MdmX interaction, set 2; shares compounds with HIF-2a inh; SaOS-2 split-luciferase Mdm2/MdmX complementation, luminescence; inhibition, % at 8 µM; 99% of 740 active;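 active means mean inhibition of the luminescence signal across two replicates at or above 26 percent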
HIF-2a conf – confirmation of HIF-2a inhibitors; shares compounds with HIF-2a inh; 786-0 RCC cells, HIF-2a luciferase reporter luminescence, overnight; inhibition, % at 18.8 µM; 56% of 1,800 active; AID 651580;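 active means mean inhibition across four replicates of at least 40 percent at the single tested concentration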
HIF-1a counter – inhibits HIF-1a reporter, a counter-screen for HIF-2a inhibitors. AID 651589. 72% of 1,800 active. shares compounds with HIF-2a inh. inhibition, % at 18.8 µM. MiaPaCa-2 HIF-1a luciferase reporter, desferoxamine, overnight;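 active means mean inhibition of the reporter signal across four replicates at the single tested dose of 50% or more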
Of the large screens only hits and unclear results are named; the others gave an inactive call (follow-up assays come after a bar, where shown). Compounds with a hit are over-represented: about 4.6% of the library has one in this group of screens. Unless noted, no stated cut-off is given here; in the data, active means inhibition above about 40%; inactive means the rest.

Cn1c(CSc2nc3ccccc3n2C)nc2ccccc21	none
Cc1ccccc1/C=C/C(=O)c1ccc([N+](=O)[O-])o1	Mdm2-MdmX inh 100 (no result: ABHD5 PLIN5 PPI, HIF-2a inh, KKLEB cytotox, Peg3 prom inh-1, CF NFkB block) | Mdm2 MdmX conf-1 86 | Full FLuc ctr 55 | Mdm2 MdmX conf-2 100
Cn1nnnc1Sc1ncnc2scc(-c3cccc(F)c3)c12	HIF-2a inh 75, Peg3 prom inh-1 102, Mdm2-MdmX inh 98, CF NFkB block 66 | Mdm2 MdmX conf-1 99 | Full FLuc ctr 53 | CF NFkB conf inactive | Mdm2 MdmX conf-2 103 | HIF-2a conf 54 | HIF-1a counter 104
Nc1nc(F)nc2c1ncn2[C@@H]1O[C@H](CO)[C@@H](O)[C@H]1O	HIF-2a inh 57, Peg3 prom inh-1 95, Mdm2-MdmX inh 99, CF NFkB block 81 | Mdm2 MdmX conf-1 100 | Full FLuc ctr inactive | HIF-2a conf 55 | HIF-1a counter 107
CC(C)(C)C(=O)/C(=C/c1ccc(Cl)cc1)n1cncn1	HIF-2a inh 93, Peg3 prom inh-1 105, Mdm2-MdmX inh 99 | Mdm2 MdmX conf-1 100 | Full FLuc ctr inactive | HIF-2a conf 88 | HIF-1a counter 98
CC(=O)c1ccc(Nc2cc(C)nc3c(C)cc(C)cc23)cc1	HIF-2a inh 59, Peg3 prom inh-1 103, Mdm2-MdmX inh 64 | Mdm2 MdmX conf-1 61 | Full FLuc ctr 65 | HIF-2a conf inactive | HIF-1a counter 85
CCOc1ncccc1C(=O)OCC(=O)Nc1ccc2c(c1)OCCO2	none
Oc1ccccc1CNc1ccc(Br)cn1	Mdm2-MdmX inh 78 | Mdm2 MdmX conf-1 68 | Full FLuc ctr inactive | Mdm2 MdmX conf-2 32
CN(C(=O)C=Cc1ccco1)c1ccccc1	none (no result: Mdm2-MdmX inh)
CC1=C(C(=O)OCc2ccc3c(c2)OCO3)C(c2cccc([N+](=O)[O-])c2)NC(=O)N1 (stereo not drawn)	CF NFkB block 74 | Mdm2 MdmX conf-1 70 | Full FLuc ctr 45 | CF NFkB conf 68 | Mdm2 MdmX conf-2 74
CC(=O)Nc1ccc(NC2=C(Cl)C(=O)c3ccccc3C2=O)cc1	Mdm2-MdmX inh 100 (no result: ABHD5 PLIN5 PPI, HIF-2a inh, KKLEB cytotox, Peg3 prom inh-1, CF NFkB block) | Mdm2 MdmX conf-1 100 | Full FLuc ctr 52 | Mdm2 MdmX conf-2 103
COc1ccc(C)cc1NC(=O)CSc1ccc(-c2sc(C)nc2C)nn1	none
O=C1c2cccc3c([N+](=O)[O-])ccc(c23)C(=O)N1c1ccc(Cl)cn1	Peg3 prom inh-1 105, Mdm2-MdmX inh 100 | Mdm2 MdmX conf-1 100 | Full FLuc ctr 54 | Mdm2 MdmX conf-2 103
CCOc1ccccc1NC(=O)c1nc(S(=O)(=O)Cc2cccc(C)c2)ncc1Cl	HIF-2a inh 90, KKLEB cytotox -102, Peg3 prom inh-1 106, Mdm2-MdmX inh 100, CF NFkB block 87 | Mdm2 MdmX conf-1 76 | Full FLuc ctr 55 | Mdm2 MdmX conf-2 102 | HIF-2a conf 86 | HIF-1a counter 103
COCCNC(=O)C1(C)CCN(C(=O)c2cc(C)nn2C(C)(C)C)C1 (stereo not drawn)	none (no result: Mdm2-MdmX inh)
COc1cccc(-c2nnc3n2N=C(C(C)(C)C)CS3)c1	Peg3 prom inh-1 98.4, Mdm2-MdmX inh 85.0, CF NFkB block 93.9 | Mdm2 MdmX conf-1 99.0 | Full FLuc ctr 51.2 | Peg3 prom inh-2 75.4 | CF NFkB conf 97.7 | Mdm2 MdmX conf-2 103.2
COCCn1c(C)cc(C2=NNC(=Nc3ccccc3F)SC2)c1C	HIF-2a inh 78, Mdm2-MdmX inh 73 | Mdm2 MdmX conf-1 88 | Full FLuc ctr inactive | Mdm2 MdmX conf-2 80 | HIF-2a conf inactive | HIF-1a counter 71
O=S(=O)(Nc1ccc(C(O)(C(F)(F)F)C(F)(F)F)cc1)c1cccc2cccnc12	none (no result: Mdm2-MdmX inh)
CC(=O)Nc1nc(-c2ccc3c(c2)CC(C)N3C(=O)C2CC2)c(C)s1 (stereo not drawn)	Mdm2-MdmX inh 85 | Mdm2 MdmX conf-1 85 | Full FLuc ctr 54 | Mdm2 MdmX conf-2 99
CN(C)S(=O)(=O)c1ccc(C(=O)NCc2nnc(SCC(=O)N3CCCC3)o2)cc1	none
CCn1c(SCC(=O)N2CCOCC2)nc2c([nH]c3ccccc32)c1=O	none
Cc1c(C#N)c(N)nc2c3c(sc12)NC(=O)CC3c1ccc(Cl)cc1 (stereo not drawn)	HIF-2a inh 40.5, Peg3 prom inh-1 67.9, Mdm2-MdmX inh 92.5 | Mdm2 MdmX conf-1 inactive | Peg3 prom inh-2 47.6 | HIF-2a conf inactive | HIF-1a counter inactive
CN(C)/C=C(\c1cnc(Cl)s1)S(=O)(=O)c1ccccc1	none
COCCN(C(=O)COC(=O)c1cccnc1SC)c1c(N)n(Cc2ccccc2)c(=O)[nH]c1=O	none
NC(=O)C1CC2(C1)CC(C(N)=O)C2 (stereo not drawn)	none (no result: Mdm2-MdmX inh)
N/C(=N\OC(=O)c1cccc(Br)c1)c1ccc([N+](=O)[O-])cc1	none
CCCCCCN(C(=O)CCCCCN1C(=O)NC(c2ccc(-c3ccccc3)cc2)C(C(=O)OCc2ccccc2)=C1C)C(C)C(=O)NCCCC (stereo not drawn)	none (no result: ABHD5 PLIN5 PPI, HIF-2a inh, KKLEB cytotox, Peg3 prom inh-1, CF NFkB block)
CN(C)C(CNC(=O)c1cccc(S(=O)(=O)NCc2ccccc2)c1)c1ccco1 (stereo not drawn)	none

High-throughput results from PubChem BioAssay.
